Not all results are given here.
aSyn UTR act – Activators via SNCA 5'UTR binding, MLPCN; AID 1814; alpha-synuclein 5'UTR reporter, activators screen; hit rate 7.1% among 300,000; activity score, % (tested at 7.5 µM), hits read low; in the data active = activity score below about -60%
* = called active by the depositor.

SMILES | aSyn UTR act
N#Cc1ccc(C(=O)NC2CCCCCCC2)cc1 | -131.9*
CCN(CC)c1ccc(NC(=S)NC(=O)c2ccco2)cc1 | -213.8*
COc1ccc(C(=O)O/N=C(\N)c2ccc(Br)cc2)cc1 | -174.4*
c1ccc(Oc2cc(-n3cccn3)ncn2)cc1 | -139.6*
CC(=O)N(C)c1ccc(NC(=O)Nc2ccc(Cl)cc2)cc1 | -134.9*
Cc1oc(C(C)(C)C)cc1C(=O)Nc1cccc(C(=O)O)c1 | -114.0*
CC(=O)N1CCn2c3ccc(C)cc3c3cccc1c32 | -83.4*
CC(C)n1cnc2cc(NCc3ccccn3)ccc21 | -97.5*
O=C(O)c1ccc(Cl)c(S(=O)(=O)Nc2ccc(OCc3ccccc3)cc2)c1 | -69.2*
CCOc1ccccc1NC(=O)C(OC(=O)c1ccc(O)cc1)c1ccccc1 (stereo not drawn) | -61.7*
COc1cc(O)c(C(=O)/C=C/c2ccccc2)c(OC)c1 | -162.7*
N/C(=N\OC(=O)Cc1cccs1)c1ccccc1 | -213.9*
CC(=O)c1ccc(NC(=O)c2cc(C)nc3ccccc23)cc1 | -101.0*
Clc1ccc(/C=N/Nc2nnc(-c3ncc[nH]3)c3ccccc23)cc1 | -169.1*
CC(C)c1ccc(NC(=O)COc2ccccc2)cc1 | -124.1*
Cc1ccc2oc(-c3cccc(NC(=O)Cn4cnc5c(=O)n(C)c(=O)n(C)c54)c3)nc2c1 | -118.7*
O=C(N/N=C/c1ccccc1O)NC12CC3CC(CC(C3)C1)C2 | -167.5*
COc1ccccc1CCNC(=O)c1ccoc1C | -71.5*
Cn1cnnc1SCC(=O)c1c[nH]c2ccccc12 | -91.8*
O=C(Nc1ccc(CN2CCOCC2)cc1)c1cccs1 | -145.2*
Cn1nc(/C=C/c2ccccc2)ccc1=O | -189.7*
Cc1conc1NC(c1cccs1)c1ccc2cccnc2c1O (stereo not drawn) | 66.3
CCN(CC)C(=O)C1CC(c2ccc(OC)cc2)=NO1 (stereo not drawn) | -103.2*
Cc1cc(/C=C(\C#N)C(=O)NC2CCCCCC2)c(C)n1C | -74.0*
CC(C)CCn1nc(C(=O)Nc2nc3c(s2)CCCC3)c2ccccc2c1=O | 67.6
SMILES | aSyn UTR act
O=C(Nc1cccc(-c2cnc3ccccc3n2)c1)c1ccco1 | -80.0*
CCN(CC)CCOc1c(Br)ccc2c1sc1nc3n(c(=O)c12)CCC3 | -110.8*
O=C(/C=C/c1cccc([N+](=O)[O-])c1)c1ccc([N+](=O)[O-])o1 | 70.6
Cc1nc(NC(=O)C23CC4CC(CC(C4)C2)C3)sc1Cc1ccc2c(c1)OCO2 | -183.7*
CCOC(=O)N1CCN(C(=O)c2cc(COc3ccc(F)cc3F)on2)CC1 | -65.2*
Nc1cc(=O)[nH]c(SCCSc2ccccc2F)n1 | 67.4
NC(=O)c1c(NC(=O)c2ccccc2F)sc2c1CCCC2 | -170.2*
CCOC(=O)c1ccc(N2CN(CC)CNC2=S)cc1 | 63.9
C/C(N)=C(/C#N)C(=O)COC(=O)c1cccc2ccccc12 | -62.5*
O=c1oc2c(-c3cccc(F)c3)cc(O)cc2s1 | -79.5*
C(=N\N=C\c1ccccc1)/c1ccccc1 | -95.7*
COc1ccc(C(=O)Nc2nnc(SCC(=O)Nc3ccc(NC(C)=O)cc3)s2)c(OC)c1 | -63.1*
Cc1ccc2oc3nc(C)c(C(=O)O)cc3c(=O)c2c1 | -102.6*
O=C(COc1ccccc1)Nc1ccc2c(c1)nc1n2CCOC1 | -85.1*
COc1ccccc1C(=O)NNC(=S)NC(=O)c1cc(OC)c(OC)c(OC)c1 | 72.5
COc1cc(/C=N/Nc2nc(Nc3ccccc3)nc(-n3nc(C)cc3C)n2)cc(OC)c1OC | -67.6*
Cc1cc(C)nc(-n2nc(C)c(Sc3ccc(F)cc3)c2N)n1 | -182.4*
Cn1c(COc2ccc(F)cc2)nc2ccccc21 | -121.3*
S=C(N/N=C/c1ccccc1Cl)Nc1ccccc1 | -106.3*
COC(c1ccccc1)c1nnc(CCC(=O)N(C)C(C2CC2)C2CC2)o1 (stereo not drawn) | -146.6*
O=c1c2ccccc2nnn1COc1ccc(Cl)cc1Br | -153.8*
CN(C)CCCNS(=O)(=O)c1ccc(N2CCC(c3ccc(Cl)cc3)=N2)cc1 | -138.6*
COc1ccc(/C(C)=N/Nc2ccc(C(=O)O)cc2)cc1OC | -137.3*
CSC(=CC(=O)c1ccccc1)SC | -77.1*
Cc1cccc2c1ncc1c(=O)n(-c3ccccc3)[nH]c12 | -145.9*
SMILES | aSyn UTR act
CCNc1oc(-c2cccc3ccccc23)nc1C#N | -88.1*
CCCc1nnc(NC(=O)Nc2ccccc2OC)s1 | -91.8*
O=C(Nc1nc(-c2ccccn2)cs1)c1ccccc1-n1cnnn1 | 98.3
CC1CCN(C(=O)Nc2ccc3nsnc3c2)CC1 | -126.3*
CC(C)c1ccc(N=C2N=C(N)c3ccccc32)cc1 | -132.4*
Cc1ccc2nc(NC(=O)CN3CCOCC3)sc2c1 | -106.7*
CCN1CCN(Cc2ccc(NC(=O)Nc3ccccc3Cl)cc2)CC1 | -87.0*
O=C(Nc1cccnc1)c1noc2c1CCCC2 | -115.3*
O=[N+]([O-])c1ccc(-c2nc(C(Cl)Cl)c3ccccc3n2)cc1 | 128.7
O=C(NC12CC3CC(CC(C3)C1)C2)c1ccc(-c2ccccc2Cl)o1 | -220.4*
COc1cc(/C=N/OCC(=O)NC2CCCCC2C)ccc1OCc1ccc(Cl)cc1 (stereo not drawn) | -98.3*
Cc1cc2ccccn2c1C(=O)Nc1ccc(Cl)cc1 | -116.7*
Cc1ccc2[nH]cc(/C=C/c3cc[n+](C)cc3)c2c1 | 64.5
